Hit rate of the full screen: of about 39,000 compounds, about 3,300 (8.5%) were called active. What follows is part of a selection rich in actives, with near analogues and random picks from the rest.

For the test, the system named is HepG2. Kind of test: cytotoxicity call (relative viability < 0.9). Particulars: 10 µM.
Turning to `CC12CCC(=O)C=C1CCC1C2CCC2(C)C(O)CCC12` (stereo unspecified), the cytotoxicity call was “inactive”. On to `O=c1ccc(=O)[nH][nH]1`, for which the cytotoxicity call is “inactive”. Regarding `COC1C(O)C(C)OC(OC2CCC3(C)C4CCC5(C)C(C6=CC(=O)OC6)CCC5(O)C4CCC3(O)C2)C1O` (stereo unspecified), the cytotoxicity call is “inactive”. For `C/C=C(/C)C(=O)O[C@H]1CC[C@@]2(C)[C@@H]3CC[C@H]4[C@]5(O)C[C@H](O)[C@@]6(O)[C@@H](CN7C[C@@H](C)CC[C@H]7[C@@]6(C)O)[C@]5(O)C[C@@]42O[C@@]13O`, the cytotoxicity call was “inactive”. With `C[C@@H](N)C(=O)N[C@@H](CO)C(=O)N[C@H](C(=O)N[C@H](C(=O)N[C@H](C(=O)N[C@@H](CC(N)=O)C(=O)N[C@@H](Cc1ccc(O)cc1)C(=O)N[C@H](C(N)=O)[C@@H](C)O)[C@@H](C)O)[C@@H](C)O)[C@@H](C)O`, the cytotoxicity call is “inactive”. As for `O=[N+]([O-])OC1COC2C(O)COC12` (stereo unspecified), the cytotoxicity call was “inactive”. With `CC(=O)OC1CC(OC2C(O)CC(OC3C(O)CC(OC4CCC5(C)C(CCC6C5CC(O)C5(C)C(C7=CC(=O)OC7)CCC65O)C4)OC3C)OC2C)OC(C)C1OC1OC(CO)C(O)C(O)C1O` (stereo unspecified), the cytotoxicity call was “active”. In the case of `C[C@@H]1CC[C@@]2(OC1)O[C@H]1C[C@H]3[C@@H]4CC=C5C[C@@H](O[C@@H]6O[C@H](CO)[C@@H](O[C@@H]7O[C@@H](C)[C@H](O)[C@@H](O)[C@H]7O)[C@H](O)[C@H]6O[C@@H]6O[C@@H](C)[C@H](O)[C@@H](O)[C@H]6O)CC[C@]5(C)[C@H]4CC[C@]3(C)[C@H]1[C@@H]2C`, the cytotoxicity call was “active”. For `CN[C@@H]1[C@@H](O)[C@@H](O[C@@H]2[C@@H](O)[C@H](O[C@H]3O[C@H](CN)CC[C@H]3N)[C@@H](N)C[C@H]2N)OC[C@]1(C)O.CN[C@@H]1[C@@H](O)[C@@H](O[C@@H]2[C@@H](O)[C@H](O[C@H]3O[C@H]([C@@H](C)N)CC[C@H]3N)[C@@H](N)C[C@H]2N)OC[C@]1(C)O.CN[C@@H]1[C@@H](O)[C@@H](O[C@@H]2[C@@H](O)[C@H](O[C@H]3O[C@H]([C@@H](C)NC)CC[C@H]3N)[C@@H](N)C[C@H]2N)OC[C@]1(C)O`, the cytotoxicity call is “inactive”. In the case of `Cc1ccc(OC(=O)N(C)C[C@@H]2OCc3ccccc3-c3c(n(C)c4ccccc34)C(=O)N([C@H](C)CO)C[C@@H]2C)cc1`, the cytotoxicity call was “inactive”. Take `CC(C)C12OC1C1OC13C1(C)CCC4=C(COC4=O)C1CC1OC13C2O` (stereo unspecified): the cytotoxicity call is “active”. `CC[C@@H]1/C=C/C=C/C[C@H](C)[C@@H](O)[C@](C)(O)C(=O)[C@H](C)[C@@H](O)[C@H](C)C(=O)[C@H](C)[C@@H](O)[C@H](C)/C=C/C(=O)O[C@H]2[C@@H](C)[C@@H](CC1)O[C@@]1(CC[C@@H](C)[C@@H](C[C@H](C)O)O1)[C@@H]2C`: the cytotoxicity call was “inactive”. Regarding `O=c1[nH]c2ccccc2n1C1CCN(CCCC(c2ccc(F)cc2)c2ccc(F)cc2)CC1`, the cytotoxicity call was “active”. With `CO[C@@H]1C[C@@H](C[C@H]2CC[C@H](C)[C@H]([C@@H](C)C(=O)O)O2)O[C@]2(O[C@](C)([C@H]3CC[C@@](C)([C@H]4O[C@@H]([C@H]5O[C@@](O)(CO)[C@H](C)C[C@@H]5C)C[C@@H]4C)O3)C[C@H]2C)[C@@H]1C`, the cytotoxicity call was “active”. For `C1COC2(CN1)CNC2`, the cytotoxicity call was “inactive”.

`C=C(CCCCCCCCCCCCCCCC)OOC[C@@H](COP(=O)(ON)O[C@@H]1[C@H](O)[C@H](O)[C@@H](OP(=O)(O)ON)[C@H](OP(=O)(O)ON)[C@H]1O)OOC(=C)CC/C=C/C/C=C/C/C=C/C/C=C/CCCCC` (stereo partly specified): the cytotoxicity call is “active”. As for `Cc1ccc(OC(=O)N(C)C[C@@H]2OCc3ccccc3-c3c(n(C)c4ccccc34)C(=O)N([C@@H](C)CO)C[C@H]2C)cc1`, the entry is “inactive”; as for `[N-]=[N+]=Nc1ccccc1C[C@@]1(C(=O)NCc2ccccc2)N=C(c2ccc(OCCCO)cc2)O[C@@H]1c1ccccc1N=[N+]=[N-]`, “inactive”; as for `NCCNC[C@@H](N)CCCNC(N)=N[N+](=O)[O-].O=CC(F)(F)F`, “inactive”. `CO/C1=C\C(C)=C\[C@@H](C)[C@@H](O)[C@@H](C)C/C(C)=C/C=C/[C@H](OC)[C@@H]([C@@H](C)[C@@H](O)[C@H](C)C(=O)/C=C/[C@H](C)[C@H](O)C(C)C)OC1=O`: the cytotoxicity call was “inactive”. On to `CC12CCC3C(CCC4(O)CC(O)CCC34C=O)C1(O)CCC2C1=CC(=O)OC1` (stereo unspecified), for which the cytotoxicity call was “active”. As for `Clc1ccc(Cl)cc1`, the cytotoxicity call was “inactive”.

For `C[C@H]1CN([C@@H](C)CO)C(=O)CCCn2cc(nn2)CO[C@@H]1CN(C)C(=O)Oc1cccc2ccccc12`, the cytotoxicity call is “inactive”. For the molecule `COC(=O)[C@@]1(Cc2ccccc2CN=[N+]=[N-])N=C(c2ccc(OCCCO)cc2)O[C@H]1c1ccccc1N=[N+]=[N-]`, the cytotoxicity call is “inactive”. In the case of `Br.CN1C2CC(OC(=O)C(CO)c3ccccc3)CC1C1OC12` (stereo unspecified), the cytotoxicity call was “inactive”. For `CNCC(O)c1ccc(O)cc1.CNCC(O)c1ccc(O)cc1.O=C(O)C(O)C(O)C(=O)O` (stereo unspecified), the cytotoxicity call was “inactive”. As for `CC12CCC(O)CC1CCC1C2CC(O)C2(C)C(C3=CC(=O)OC3)CCC12O` (stereo unspecified), the cytotoxicity call is “active”. Take `CN1[C@@H]2CNc3ccccc3[C@@H]2[C@@H]1CO`: the cytotoxicity call is “inactive”. Consider `CC(C)c1cccc(C(C)C)c1O`, for which the cytotoxicity call is “active”. On to `CCn1cc2nc(N3CCNCC3)[nH]cc-2c1=O`, for which the cytotoxicity call is “inactive”. On to `N#C[C@H](O[C@@H]1O[C@H](CO)[C@@H](O)[C@H](O)[C@H]1O)c1ccc(O)cc1`, for which the cytotoxicity call is “inactive”. As for `NC1(c2cccc(Cl)c2)CC1`, the entry is “inactive”. As for `NCC[C@H](NC(=O)[C@@H](N)CCCNC(N)=N[N+](=O)[O-])C(N)=O.O=CC(F)(F)F`, the cytotoxicity call was “inactive”.

Consider `O=[N+]([O-])OC1COC2C(O[N+](=O)[O-])COC12` (stereo unspecified), for which the cytotoxicity call is “inactive”.

As to `CC(=O)OC(C)(C)/C=C/C(=O)C(C)(O)[C@H]1[C@H](O)C[C@@]2(C)[C@H]3CC=C4[C@@H](C[C@H](O)C(=O)C4(C)C)[C@]3(C)C(=O)C[C@]12C` (stereo partly specified), the cytotoxicity call was “active”.

For the molecule `COc1ccc(OC(=O)N(C)C[C@@H]2OCc3ccccc3-c3c(n(C)c4ccccc34)C(=O)N([C@H](C)CO)C[C@H]2C)cc1`, the cytotoxicity call is “inactive”. Take `Cc1o[nH]c(=O)c1C[C@H](N)C(=O)O`: the cytotoxicity call is “inactive”. As for `CO[C@H]1[C@@H](O)C[C@@H](O[C@H]2[C@@H](O)C[C@@H](O[C@H]3[C@@H](O)C[C@@H](O[C@H]4CC[C@@]5(C)[C@@H](CC[C@H]6[C@@H]5C[C@@H](O)[C@@]5(C)[C@H](C7=CC(=O)OC7)CC[C@@]65O)C4)O[C@@H]3C)O[C@@H]2C)O[C@@H]1C`, the cytotoxicity call is “active”.

Turning to `CN1[C@@H]2CC[C@H]1CNC(=O)C2`, the cytotoxicity call is “inactive”. As for `CC[C@@H](C)C(=O)O[C@H]1[C@H](O)[C@H]2[C@@H](CN3C[C@@H](C)CC[C@@H]3[C@@]2(C)O)[C@H]2C[C@]34O[C@]5(O)[C@@H](OC(=O)[C@@](C)(O)CC)CC[C@@]3(C)[C@@H]5[C@@H](OC(C)=O)[C@@H](OC(C)=O)[C@@H]4[C@@]21O`, the cytotoxicity call was “inactive”. For the molecule `Nc1nnns1`, the cytotoxicity call was “inactive”. For the molecule `CC1=C2C3OC(=O)C(C)C3CCC2(C)C=CC1=O` (stereo unspecified), the cytotoxicity call is “inactive”. For `CO[C@H]1[C@@H](O)[C@@H](O[C@H]2CC[C@]3(C=O)[C@@H]4[C@@H](CC[C@]3(O)C2)[C@@]2(O)CC[C@H](C3=CC(=O)OC3)[C@@]2(C)C[C@H]4OC(C)=O)O[C@@H](C)[C@@H]1OC(C)=O`, the cytotoxicity call is “inactive”.

As to `CC1=C[C@H]2O[C@@H]3[C@H](O)[C@@H](O[C@H]4O[C@H](CO)[C@@H](O)[C@H](O)[C@H]4O)[C@](C)([C@@]2(CO)CC1)[C@]31CO1`, the cytotoxicity call is “active”. Take `COC(=O)CC1=C(C(=O)OC)[C@]2(C(=O)Nc3ccccc32)C(C(=O)OC)C(=N)O1` (stereo partly specified): the cytotoxicity call is “inactive”. Consider `CC[C@H]1/C=C/C=C/C[C@@H](C)[C@H](O)[C@@](C)(O)C(=O)[C@@H](C)[C@H](O)[C@@H](C)C(=O)[C@@H](C)[C@H](O)[C@@H](C)/C=C/C(=O)O[C@@H]2[C@H](C)[C@H](CC1)O[C@]1(CC[C@H](C)[C@H](C[C@@H](C)O)O1)[C@H]2C`, for which the cytotoxicity call was “inactive”.

(Values after the antibiotic and cytotoxicity screens of Wong et al. (2023).)
